Test [1] in a line: glutamate transport activators, MN-1 cells, MN-1 cell line (AID 1612).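 Further: tested at 1 µM final; 0% = mean of DMSO vehicle wells on each plate; positive means more glutamate uptake than control and negative means less.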 To be noted: MN-1 motor neuron cells, stronger effect = higher value.
Test [2] is described as follows: GFP-Q80 aggregate reduction, neuronal-like cells, cell-based, NGF-treated PC12, GFPQ80 (AID 1614).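 Further: lower means fewer inclusions and 0 means no inclusions at all.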 To be noted: PC12 NGF-treated GFP-polyQ80 inclusion reduction.
Test [3] is described as follows: 75Q-TubH aggregate inhibition, S. cerevisiae, yeast (AID 1616). To be noted: S. cerevisiae 75Q-TubH polyglutamine aggregation suppression; stronger effect = higher value.
Test [4] in a line: compounds altering viability of human ES cells (AID 493140; call rule not given here;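 further: cells exposed to compounds for four days before counting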). To be noted: human embryonic stem cell survival screen; stronger effect = higher value.
A short description of test [5]: P. berghei load reduction in hepatocytes – cell-based, HepG2, luciferase luminescence, HepG2 viability, primary screen (AID 624349).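 Further: 100% = mean of DMSO negative control wells on the same plate.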 As to conditions: P. berghei liver stage in HepG2, luciferase luminescence, concentration not given here; parasite load remaining: stronger effect = lower value; viability: measured here: HepG2 viability without parasites.
Test [6] in a line: Wnt pathway potentiators raising nuclear beta-catenin – imaging, WNT3A-conditioned medium, mouse C2C12, NPC library, primary screen (AID 1117326; in the data active means nuclear beta-catenin stimulation mostly above about 4.2%, no sharp cut-off; inactive means mostly below about 10%). As to conditions: stronger effect = higher value.
The nature of test [7]: signal quenchers or enhancers, Cy5 substrate/SSB – biochemical, NIH Clinical Collection, E. coli SSB, artefact control for HCV NS3 helicase inhibitor project (AID 743268; call rule not given here). As to conditions: Cy5-oligo bound E. coli SSB, fluorescence interference.
The test system of test [8] is Hepatitis C virus NS3 helicase. As to the kind of experiment: blockers of NS3h binding to DNA – biochemical, fluorescence polarization, NIH Clinical Collection, primary screen (AID 743270; call rule not given here). As to conditions: NS3 helicase binding to Cy5-dT15 DNA, stronger effect = higher value, concentration not given here. Background: Fluorescence polarisation rises when a labelled molecule tumbles more slowly, as on binding a larger partner.

Test [9] addresses Single-stranded DNA-binding protein (Escherichia coli (strain K12)) (UniProt P0AGE0). Briefly: SSB-ssDNA binding inhibitors – biochemical, fluorescence polarization, NIH Clinical Collection, counter-screen for HCV NS3 helicase inhibitor project (AID 743271; in the data active means inhibition above about 28%). As to conditions: E. coli SSB-DNA binding, stronger effect = higher value, concentration not given here.
Test [10] in a line: compounds distorting NS3 helicase fluorescence signal – biochemical, NIH Clinical Collection, artefact control for HCV NS3 helicase inhibitor project (AID 743272; call rule not given here;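 further: HCV NS3 helicase with a Cy5 labelled single stranded DNA probe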). As to conditions: fluorescence interference counterscreen, HCV NS3 helicase assay; stronger effect = lower value.
In test [11] the test system is Neuropilin-2 / VEGF-C interaction (human). As to the kind of experiment: small molecules blocking Neuropilin-2/VEGF-C interaction – biochemical, microplate binding format, z-score (AID 743281; call rule not given here). As to conditions: microplate NRP2/VEGF-C binding assay; stronger effect = lower value.

10 compounds from PubChem BioAssay can be followed below.

Each structure is given as a SMILES string. Several values for one entry are separate records, joined by “and”; a condition that tells them apart may be missing. Identical values can stand only once. Activity calls are given as the source filed them. Unless noted, no stated cut-off is given here; in the data, active means parasite load remaining mostly below about 12% (no sharp cut-off); inactive means mostly above about 10%.

What is called viability is a read-out of living cells in per cent, often relative to untreated cells. On to `CCOc1ccc(Cc2nccc3cc(OCC)c(OCC)cc23)cc1OCC`, for which the glutamate uptake change in test [1] worked out at 33.7%. For the same compound, the inclusion score in [2] was determined as 2. The same compound registered an aggregation suppression score in test [3] of 1.07. Moreover, the survival in [4] is 5.17 (inactive). Further, in test [5], the parasite load remaining is 28.9% (inactive) and 13.1% (inactive); the viability was 78.6% and 42.8%. In addition, the nuclear beta-catenin stimulation in [6] (at 10 µM) was 1.8% (inactive). Moreover, in test [6] (stimulation, at 2 µM), the nuclear beta-catenin stimulation amounted to 7.1%.

As to `NC(=O)NC1NC(=O)NC1=O` (centres undefined), the glutamate uptake change in [1] is -8.53%. Further, in test [2], the inclusion score came out at 2. In [3], this compound showed an aggregation suppression score of 0.815. Also, the survival in [4] was 26.8 (inactive). Moreover, the nuclear beta-catenin stimulation in test [6] (at 10 µM) was -0.1% (inactive); in [6] (stimulation, at 2 µM), 1.1%.

Take `O=C(O)CCC(=O)Nc1ccc(S(=O)(=O)Nc2nccs2)cc1`: in [1], the glutamate uptake change is 14.7%. Also, the inclusion score in [2] came out at 2. The same compound registered an aggregation suppression score in [3] of 1.1. Also, the survival in [4] was 6.17 (inactive). Moreover, in test [5], the parasite load remaining was 92.2% (inactive) and 146% (inactive) and 21.3% (inactive); the viability was 97.3% and 69.1% and 82.2%. Further, in test [6] (at 10 µM), the nuclear beta-catenin stimulation is -0.6% (inactive). In [6] (stimulation, at 2 µM), the nuclear beta-catenin stimulation worked out at 0.6%.

For `O=C(O)c1ccccc1Nc1cccc(C(F)(F)F)c1`, the glutamate uptake change in test [1] was -15.4%. The same compound displayed an inclusion score in [2] of 2. Moreover, the aggregation suppression score in test [3] was -0.092. Moreover, the survival in [4] was 25.2 (inactive). The nuclear beta-catenin stimulation is 1.3% (inactive) in test [6] (at 10 µM) and 2.3% in [6] (stimulation, at 2 µM).

As usually defined, the inhibition is the drop in the measured response relative to a control, in per cent. Turning to `Cc1ncc([N+](=O)[O-])n1CCO`, the glutamate uptake change in [1] was 20.8%. In addition, the inclusion score in test [2] was determined as 2. Besides, the aggregation suppression score in test [3] is 0.969. Further, the survival in test [4] is 10.8 (inactive). Besides, the fluorescence ratio was 0.95 (inactive) in [7] and 0.88 (inactive) in test [10]. In addition, the inhibition in test [8] was -2.77% (inactive); in test [9], 4.52% (inactive). For the same compound, the z-score in test [11] is -0.317 (inactive). The nuclear beta-catenin stimulation in test [6] (at 10 µM) is -0.2% (inactive); in test [6] (stimulation, at 2 µM), 0.7%.

`OC(CCN1CCCCC1)(c1ccccc1)c1ccccc1`: in test [1], the glutamate uptake change was -4.45%. This compound also displayed an inclusion score in [2] of 2. In test [3], the aggregation suppression score is 1.43. Besides, in test [4], the survival is 3.42 (inactive). In addition, in [5], the parasite load remaining is 89.9% (inactive) and 126% (inactive); the viability is 98.8% and 84.6%. For the same compound, in [6] (at 10 µM), the nuclear beta-catenin stimulation was 0.4% (inactive). The nuclear beta-catenin stimulation in test [6] (stimulation, at 2 µM) stood at 2.1%.

In the case of `CC(=O)Nc1ccc(O)cc1`, the glutamate uptake change in [1] was -4.6%. The compound further showed an inclusion score in test [2] of 2. Moreover, the aggregation suppression score in test [3] amounted to 1.73. The survival in [4] was 5.25 (inactive). In addition, in test [5], the parasite load remaining is 99.6% (inactive) and 108% (inactive) and 46.1% (inactive); the viability was 106% and 78.8% and 112%. For the same compound, the nuclear beta-catenin stimulation in [6] (at 10 µM) was -0.4% (inactive). The nuclear beta-catenin stimulation in [6] (stimulation, at 2 µM) was -0.2%.

With `CCN1CCCC(OC(=O)C(c2ccccc2)c2ccccc2)C1` (centres undefined), the glutamate uptake change in [1] came to 7.33%. This compound returned an inclusion score in [2] of 1.5. Also, the aggregation suppression score in test [3] is 1.15. Moreover, the survival in [4] is 12 (inactive). Moreover, in test [5], the parasite load remaining was 78.7% (inactive) and 105% (inactive) and 40.1% (inactive); the viability is 75.6% and 65.9% and 85.9%. Further, the nuclear beta-catenin stimulation in [6] (at 10 µM) is 0.6% (inactive). Besides, the nuclear beta-catenin stimulation in test [6] (stimulation, at 2 µM) is 2.6%.

As for `COc1cnc(NS(=O)(=O)c2ccc(N)cc2)nc1`, in [1], the glutamate uptake change was -0.58%. The inclusion score in test [2] amounted to 2. In test [3], the aggregation suppression score came out at 1.45. Besides, the survival in test [4] was 4.42 (inactive). In test [5], the parasite load remaining was 75.1% (inactive) and 108% (inactive) and 64.2% (inactive); the viability was 93.4% and 66.1% and 87.2%. For the same compound, the nuclear beta-catenin stimulation in test [6] (at 10 µM) is 0.2% (inactive). Also, the nuclear beta-catenin stimulation in test [6] (stimulation, at 2 µM) stood at 2%.

For the compound `Nc1ccc(C(=O)NCC(=O)O)cc1`, the glutamate uptake change in [1] was -9.5%. This compound also showed an inclusion score in test [2] of 2. In test [3], this compound returned an aggregation suppression score of 1.33. The survival in [4] is 1.83 (inactive). For the same compound, in test [5], the parasite load remaining is 103% (inactive) and 157% (inactive) and 40.5% (inactive); the viability is 101% and 82% and 89.7%. In addition, the nuclear beta-catenin stimulation in test [6] (at 10 µM) is 0.5% (inactive). In [6] (stimulation, at 2 µM), the nuclear beta-catenin stimulation came to 1.4%.
